Results on seven compounds are retold here after PubChem BioAssay.

The source made the active and inactive calls.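 How the source made its calls, unless noted: active means fluorescence slope after compound addition differing from the mean of all screened samples at 99.7% confidence, in either direction; inactive means the rest.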

Experiment [1] in a line: inhibitors of TNFa-induced NFkB p65 translocation, primary screen, imaging, HUVEC, MLSMR starter and 10KST1 sets (AID 438;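 active means inhibition above 20% together with a positive visual image hit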;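 further: compound added about 3h40 before a 20 min TNFalpha stimulation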;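 on inhibition: signal is the nuclear over cytoplasmic p65 intensity ratio per well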). Particulars: HUVEC TNFa-induced p65 nuclear translocation; cell count: measured here: nuclei count (cytotoxicity indicator), at 2.08 µM; inhibition: at 2 µM, stronger effect = higher value, 0% TNFa-plus-vehicle, 100% no-TNFa wells.
The nature of experiment [2]: inhibitors of mutant huntingtin aggregation, primary screen, imaging, exon1htt(103Q)mCFP cells, high-content imaging (AID 483;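 active means visual image review flags a hit and inhibition of aggregation exceeds 20%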;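 further: compound exposure lasted 3 days before fixation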;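 on nuclei count: percent of the per-plate median nuclei count of sample wells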). Particulars: exon1htt(103Q)mCFP cell line, aggregate imaging, at 2 µM; inhibition of aggregation: stronger effect = higher value; nuclei count: measured here: cell count, toxicity.
A short description of experiment [3]: inhibitors of E-selectin induction by TNFa, primary screen, imaging, HUVEC, immunofluorescence, MLSMR starter and 10KST1 sets (AID 487;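 active means visually confirmed hit in the image check and inhibition above 20%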;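 on inhibition: signal is fraction of cell area covered by stained E-selectin grains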;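 on nuclei count: 100% = median nuclei count of all wells on the same plate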). Particulars: HUVEC TNFalpha-induced E-selectin immunofluorescence imaging, at 2 µM; inhibition: stronger effect = higher value; nuclei count: measured here: cell number, toxicity.
Experiment [4] concerns the target Voltage-gated potassium channel subunit beta-2 (Rattus norvegicus) (UniProt P62483). As to the kind of experiment: KvBeta enzyme negative modulators, primary screen, biochemical, NADPH fluorescence (AID 622;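 active means fluorescence slope higher than the sample average by over 3 SD, cut at about -0.22 in these data, passing the limit was not always enough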;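 further: slope of raw intensity against log time taken from 70 to 1610 s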). The conditions noted are these: recombinant KvBeta, 4-cyanobenzaldehyde reduction, at 10 µM, stronger effect = higher value.
Experiment [5] has the same target. Nature of the experiment: KvBeta positive modulators, primary screen, biochemical, NADPH fluorescence (AID 623;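 active means NADPH fluorescence slope more negative than the mean of all samples by about 3 SD, 99.7% confidence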;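 further: fluorescence intensity change per second fitted from 20 to 320 s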). Particulars: Recombinant KvBeta, NADPH fluorescence decrease slope, 10 min; at 10 µM; stronger effect = lower value.
The target in experiment [6] is Alpha-2C adrenergic receptor (Homo sapiens) (UniProt P18825). As to the kind of experiment: modulators of alpha2C/GIRK thallium flux, primary screen, cell-based, HEK293 alpha2C/GIRK1/2 (AID 624).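 Further: slope of fluorescence ratio to pre-addition baseline per second over 15 to 24 s.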 Particulars: thallium flux BTC fluorescence, at 10 µM, actives lie on both sides.
Alpha-2C adrenergic receptor (Homo sapiens), sequence (P18825 whole entry, looked up): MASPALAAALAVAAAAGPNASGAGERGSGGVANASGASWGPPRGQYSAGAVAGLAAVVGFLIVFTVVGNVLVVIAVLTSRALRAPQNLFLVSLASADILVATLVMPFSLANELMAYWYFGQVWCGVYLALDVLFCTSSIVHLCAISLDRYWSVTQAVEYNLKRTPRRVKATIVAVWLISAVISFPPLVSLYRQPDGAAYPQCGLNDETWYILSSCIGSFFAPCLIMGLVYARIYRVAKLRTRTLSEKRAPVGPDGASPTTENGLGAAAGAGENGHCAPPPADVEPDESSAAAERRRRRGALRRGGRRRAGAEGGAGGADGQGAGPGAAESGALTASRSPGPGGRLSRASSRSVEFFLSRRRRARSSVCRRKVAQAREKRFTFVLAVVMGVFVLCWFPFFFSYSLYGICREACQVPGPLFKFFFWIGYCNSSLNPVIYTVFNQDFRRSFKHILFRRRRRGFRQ
Experiment [7] can be described thus: inhibitors of Sendai virus-induced IRF3 signaling, primary screen, TLR/RLR signaling modifier project, cell-based, Sendai virus stimulus, luciferase, 10K MLSCN set (AID 602276;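 active means inhibition at or above 50% at 10 µM; inactive means inhibition below 50%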;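 further: firefly luciferase from ISG56 promoter only with Renilla not read in this screen; 0% = Sendai virus plus DMSO and 100% = medium plus DMSO without virus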). The conditions noted are these: HEK293 RL24 IRF3 luciferase reporter, at 10 µM, stronger effect = higher value. In general terms: A reporter such as luciferase makes a cellular process visible.
A short description of experiment [8]: inhibitors of poly I:C-induced TLR3 signaling, primary screen, cell-based, poly I:C stimulus, luciferase, 10K MLSCN set (AID 602277;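 active means inhibition of the reporter signal at or above 50%; inactive means inhibition below 50%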). Particulars: HEK293-TLR3 RL24 IRF3 luciferase reporter, at 10 µM, stronger effect = higher value.

Voltage-gated potassium channel subunit beta-2 (Rattus norvegicus), sequence (P62483 whole entry, looked up): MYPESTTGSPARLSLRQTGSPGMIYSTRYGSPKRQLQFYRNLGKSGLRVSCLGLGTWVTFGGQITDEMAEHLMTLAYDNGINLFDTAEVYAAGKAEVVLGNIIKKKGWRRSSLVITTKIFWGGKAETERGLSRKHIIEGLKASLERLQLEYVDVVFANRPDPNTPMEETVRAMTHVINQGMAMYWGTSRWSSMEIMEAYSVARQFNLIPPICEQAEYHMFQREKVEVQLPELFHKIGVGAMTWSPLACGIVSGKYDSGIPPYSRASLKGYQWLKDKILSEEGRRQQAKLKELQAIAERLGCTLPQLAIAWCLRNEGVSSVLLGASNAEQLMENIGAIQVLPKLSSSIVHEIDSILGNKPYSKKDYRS

By inhibition is commonly meant the relative decrease from the control value, in per cent. As to `CCc1c(C)n([O-])c2c([n+]1=O)CCC2`, the cell count in experiment [1] came out at 369. Also, the inhibition in experiment [1] is 2.8% (inactive); in experiment [3], 3.1% (inactive); in experiment [7], -11.4% (inactive); in experiment [8] it was 7.02% (inactive). Also, the inhibition of aggregation in experiment [2] was -1.6% (inactive). Moreover, the results for the nuclei count in experiment [2] and in experiment [3] were 106% and 111%, respectively. Also, in experiment [4], the fluorescence slope was -0.51 (inactive). In experiment [5], the NADPH fluorescence slope is -1.5e-05 (inactive). Further, the slope in experiment [6] was 0.00618 (inactive).
As to `O=C(CN1C(=O)C2C3C=CC(C3)C2C1=O)NCc1ccc2c(c1)OCO2` (configuration not stated), the cell count in experiment [1] turned out to be 421. Moreover, the inhibition in experiment [1] is 7.5% (inactive); in experiment [3] it was -109% (inactive); in experiment [7], -4.21% (inactive); in experiment [8], 6.98% (inactive). In addition, the inhibition of aggregation in experiment [2] is 8.3% (inactive). Also, the nuclei count in experiment [2] was found to be 102%; in experiment [3], 104%. Moreover, the fluorescence slope in experiment [4] is -0.601 (inactive). Also, the NADPH fluorescence slope in experiment [5] was 1.2e-05 (inactive). The slope in experiment [6] is 0.00636 (inactive).
Consider `C/C=C/CSc1nc2c(c(=O)[nH]c(=O)n2C)n1Cc1ccc(C)cc1`, for which the cell count in experiment [1] is 693. In addition, the inhibition is -6.9% (inactive) in experiment [1], -43.7% (inactive) in experiment [3], -3.97% (inactive) in experiment [7] and 18.2% (inactive) in experiment [8]. In addition, in experiment [2], the inhibition of aggregation was -5% (inactive). Also, the nuclei count in experiment [2] amounted to 116%; in experiment [3], 112%. Besides, the fluorescence slope in experiment [4] was -0.542 (inactive). The NADPH fluorescence slope in experiment [5] was -3.9e-05 (inactive). In addition, the slope in experiment [6] is 0.0074 (inactive).
Regarding `COc1cccc(-c2nc(CS(=O)CC(=O)NCCCOC(C)C)c(C)o2)c1` (configuration not stated), the cell count in experiment [1] was determined as 193. For the same compound, the inhibition was -13% (inactive) in experiment [1], -27.1% (inactive) in experiment [3], 11.4% (inactive) in experiment [7] and 7.08% (inactive) in experiment [8]. For the same compound, the inhibition of aggregation in experiment [2] is 5.9% (inactive). Also, the nuclei count was determined as 119% in experiment [2] and 95.8% in experiment [3]. The fluorescence slope in experiment [4] was -0.486 (inactive). Also, the NADPH fluorescence slope in experiment [5] was -9.9e-06 (inactive). Further, the slope in experiment [6] was 0.00479 (inactive).
Regarding `O=C(CCC(=O)N1CCc2ccccc2C1)N1CCN(S(=O)(=O)c2ccccc2)CC1`, the cell count in experiment [1] was 361. Moreover, the inhibition is -2.5% (inactive) in experiment [1], -14.3% (inactive) in experiment [3], -9.4% (inactive) in experiment [7] and 5.93% (inactive) in experiment [8]. The inhibition of aggregation in experiment [2] is -6.9% (inactive). Also, the nuclei count in experiment [2] came out at 131%; in experiment [3], 102%. Moreover, in experiment [4], the fluorescence slope was -0.45 (inactive). The NADPH fluorescence slope in experiment [5] is -1.8e-05 (inactive). For the same compound, in experiment [6], the slope is 0.00506 (inactive).
Turning to `Cn1c(CCNC(=O)c2ccco2)nc2cc(NC(=O)C3CCCCC3)ccc21`, the cell count in experiment [1] came out at 359. Further, the inhibition in experiment [1] was 0.5% (inactive); in experiment [3], 42.2% (inactive); in experiment [7] it was 6.27% (inactive); in experiment [8], 0.497% (inactive). Also, the inhibition of aggregation in experiment [2] was 8.3% (inactive). Besides, the nuclei count worked out at 91.1% in experiment [2] and 88.8% in experiment [3]. Further, in experiment [4], the fluorescence slope is -0.466 (inactive). The NADPH fluorescence slope in experiment [5] is -0.000205 (inactive). Further, in experiment [6], the slope was 0.00612 (inactive).
With `Cc1nc(C)c(C(=O)C2=C(O)C(=O)N(CCN3CCOCC3)C2c2ccco2)s1` (configuration not stated), the cell count in experiment [1] stood at 244. In addition, the inhibition in experiment [1] is -3.2% (inactive); in experiment [3] it was -2.9% (inactive); in experiment [7], 11% (inactive); in experiment [8], 6.93% (inactive). Besides, the inhibition of aggregation in experiment [2] is 0.6% (inactive). The nuclei count was determined as 86.3% in experiment [2] and 104% in experiment [3]. Further, in experiment [4], the fluorescence slope is -0.388 (inactive). Moreover, in experiment [5], the NADPH fluorescence slope was -2.3e-06 (inactive). For the same compound, the slope in experiment [6] is 0.00517 (inactive).
